Data on 46 sequences can be found in paper PMC7819943, “Rice protein-binding microarrays: a tool to detect cis-acting elements near promoter regions in rice”.

In all, about 39,000 sequences were measured (“fluorescence intensity (a.u.)”: median about 4,300, highest 2% from about 39,000 on). Shown is part of a subset that was picked to be rich in the highest values.

In the assay the target is T1, OsSMF1 (Oryza sativa, UniProt Q6ZLB0 1-436).
T1 sequence: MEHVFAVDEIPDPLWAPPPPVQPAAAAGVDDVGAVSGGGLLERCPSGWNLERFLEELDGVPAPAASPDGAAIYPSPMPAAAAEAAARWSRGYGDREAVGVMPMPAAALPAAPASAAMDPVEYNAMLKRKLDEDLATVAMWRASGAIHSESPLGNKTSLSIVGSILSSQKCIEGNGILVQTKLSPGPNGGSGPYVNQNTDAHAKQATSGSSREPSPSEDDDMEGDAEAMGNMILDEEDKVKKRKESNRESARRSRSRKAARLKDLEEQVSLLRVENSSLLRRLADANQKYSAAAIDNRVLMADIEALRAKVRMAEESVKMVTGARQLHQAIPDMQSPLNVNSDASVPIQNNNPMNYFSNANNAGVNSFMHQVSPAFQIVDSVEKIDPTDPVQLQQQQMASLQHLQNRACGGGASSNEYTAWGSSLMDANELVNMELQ
The assay can be described thus: protein-binding microarray (RPBM); PBS, 2% BSA, 51.3 ng/ul salmon testes DNA, 50 uM zinc acetate, 200 nM TF, 25 C, 1 h; high values mean tight binding. The conditions noted are these: protein: recombinant; tags: N-terminal polyhistidine and DsRed monomer fusion (pET32a); chain copies: 2; label: CyDye5-dUTP incorporated in the synthesized complementary strand; 3' TTTTT single-stranded linker to array surface; dsDNA, one strand shown. The method in brief: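 The binding signal for each feature is its fluorescence intensity in arbitrary units. An Axon 4000B scanner was used to read a custom Agilent array that had been made double-stranded with Cy5-dUTP primer extension, blocked with 2% BSA, incubated at 25 °C for 1 h with 200 nM protein in PBS, 2% BSA, salmon testes DNA and 50 µM zinc acetate, and washed. The protein was an N-terminal polyhistidine–DsRed transcription factor fusion from E. coli BL21-CodonPlus, purified on Ni–NTA.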
On to “TATGTATGATCTCTTCCTGTAACATTTTCATCATCTAACCCGGAGTCACCTAGTGCAG”, for which the binding signal was 3480 fluorescence intensity (a.u.).
On to “GTTAATCTCAATAAAATACTTAGCTCCATAAATAATTTTGCGGAGTCACCTAGTGCAG”, for which the binding signal was 36700 fluorescence intensity (a.u.).
Then “ATCACTCTACTTTGTCTGTGTCATATTATAAGCTGCTTGACGGAGTCACCTAGTGCAG”, with 5640 fluorescence intensity (a.u.).
For the sequence “TGGATAAGGATGTGTGAGACGTGTGATCTTTACTTGTTGGCGGAGTCACCTAGTGCAG”, the binding signal is 3980 fluorescence intensity (a.u.).
For the sequence “CACGAGTGCCTCTCCGTCATGCTCCACGACAGCTGCAGCCCGGAGTCACCTAGTGCAG”, the binding signal is 4760 fluorescence intensity (a.u.).
The figure for “CTCCTCTCCTCCCTCCTCGACTTCTCCGCTTTCTCCGCCTCGGAGTCACCTAGTGCAG” is 3230 fluorescence intensity (a.u.); for “AGACACAGCACACCCACTCACTCTGCTCACTCTCCCATACCGGAGTCACCTAGTGCAG” it is 39100 fluorescence intensity (a.u.).
As to “AGTATCTCTTTCACAAAAGCCTACGTCATCTTTAAATTAGCGGAGTCACCTAGTGCAG”, the binding signal was 5060 fluorescence intensity (a.u.).
Take “ACAGGTGCACGCACACGTGCCGCATCAACCAGACAGCCACCGGAGTCACCTAGTGCAG”: the binding signal was 3360 fluorescence intensity (a.u.).
For the sequence “TCGCACCAAGAATTGTTCACCTACCTTCAAAGTTCCAACACGGAGTCACCTAGTGCAG”, the binding signal was 63300 fluorescence intensity (a.u.).
For “AGATGTGATACATTAGCATTCTAGCACGGCGGTGGCATTGCGGAGTCACCTAGTGCAG”, the binding signal is 3250 fluorescence intensity (a.u.).
The figure for “GTTGCCTTCGTGTCCAGTGGATAGATAAGGATAGGATTTTCGGAGTCACCTAGTGCAG” is 65500 fluorescence intensity (a.u.); for “AGAAAACCTACACCCCGGGCTTCCGTTGCAACGTGACAACCGGAGTCACCTAGTGCAG” it is 13300 fluorescence intensity (a.u.).
Turning to “AAGGTGATAGGGTCTCAAGTACGTCATTATGAATGTAAATCGGAGTCACCTAGTGCAG”, the binding signal was 3910 fluorescence intensity (a.u.).
On to “GCCGCCGCCGCCGCCGCCGCTGACGAGGAGCAGAAGGTGGCGGAGTCACCTAGTGCAG”, for which the binding signal was 4310 fluorescence intensity (a.u.).
For “CTCCGTGATCGTCATGTCAAGACGCAAAATAAAGAGCAATCGGAGTCACCTAGTGCAG”, the binding signal was 33400 fluorescence intensity (a.u.).
Then “GCTATATATTTGTTGATCAGCTAGGCTGTCAGCAGTTTAGCGGAGTCACCTAGTGCAG”, with 3650 fluorescence intensity (a.u.); and “GAGGAAGAACCTTACGCTCAAACGAAACGGAACCAGTAGGCGGAGTCACCTAGTGCAG”, with 55100 fluorescence intensity (a.u.); and “ACCACCACCACCACCATCGCACTCCCAACTCCCAAGCCGCCGGAGTCACCTAGTGCAG”, with 3760 fluorescence intensity (a.u.).
Turning to “TGAAACGGAGGGAGTATTATTAATATCTTAAGATGGACGACGGAGTCACCTAGTGCAG”, the binding signal was 6690 fluorescence intensity (a.u.).
“CTGCGCGTAGAAGTGACGCAAGAAGGCAGCGGGCCCACTACGGAGTCACCTAGTGCAG”: the binding signal was 3230 fluorescence intensity (a.u.).
Then “CACACATTCGCACCGCCGACGCCGAACAGAACAACAACAACGGAGTCACCTAGTGCAG”, with 64700 fluorescence intensity (a.u.); and “CACCCTTAAATCATATATGTGGTTTTAATATTTGGGGATGCGGAGTCACCTAGTGCAG”, with 33200 fluorescence intensity (a.u.).
Take “CAGGGCAGCGGCAGGTGGGGAGGAGGCCGGCGGGTCGGCGCGGAGTCACCTAGTGCAG”: the binding signal was 3470 fluorescence intensity (a.u.).
The figure for “TTCTCCGGCCGCCGCCGCCATCGCCGCCGGCCGTAGCATGCGGAGTCACCTAGTGCAG” is 56000 fluorescence intensity (a.u.); for “GTGTCTGCCTCCGCGTCCGCTTCGTCACGGCGGTGTCGGTCGGAGTCACCTAGTGCAG” it is 5900 fluorescence intensity (a.u.).
Then “AAAGCCAAACAAGTGTCCAAACGGCTAGGAGTCAACCTCGCGGAGTCACCTAGTGCAG”, with 41200 fluorescence intensity (a.u.); and “TGACCGGCGCAGCTCGCGCCACGTCACCCGCACGCGCCGCCGGAGTCACCTAGTGCAG”, with 8600 fluorescence intensity (a.u.); and “GCGCGCCGTCGTGGCGCTGGCGGCCACCACGGTGGTCACCCGGAGTCACCTAGTGCAG”, with 4120 fluorescence intensity (a.u.).
“ATTTTGGTCAAATTTAAACTAATCTAAGTTTGACTAATTTCGGAGTCACCTAGTGCAG”: the binding signal was 8280 fluorescence intensity (a.u.).
For the sequence “GAGGGGATGACGGTGGTCTCGGCAGCGGATGACGGCGGCGCGGAGTCACCTAGTGCAG”, the binding signal was 4490 fluorescence intensity (a.u.).
Turning to “TAACTTTGGAACAGGCTGATAAGGGTGGATCCTGCGGTTGCGGAGTCACCTAGTGCAG”, the binding signal is 3440 fluorescence intensity (a.u.).
Take “ACAAACCGAGGAGGAGGAGGAGGGCCCACCAGCCACCACGCGGAGTCACCTAGTGCAG”: the binding signal was 3310 fluorescence intensity (a.u.).
Turning to “TTATATACTCCCTCTTTCCACGTAAGTTACATTTATTACTCGGAGTCACCTAGTGCAG”, the binding signal was 7340 fluorescence intensity (a.u.).
The figure for “TGTTTGTCGTGACTTAGCTTAGTTGTTGCTGTTGTTGAGCCGGAGTCACCTAGTGCAG” is 3400 fluorescence intensity (a.u.); for “CATTCCTCTCTTTCCCCTCATCCCTATAAATCCAACATTTCGGAGTCACCTAGTGCAG” it is 3440 fluorescence intensity (a.u.).
Regarding “ATAGTTGTGATTAGATTGTGACGTACACAATGAGTATGCACGGAGTCACCTAGTGCAG”, the binding signal is 5250 fluorescence intensity (a.u.).
On to “CGTCGATTAATTTCCCTGGTAAATACGAAATGTTCATGGTCGGAGTCACCTAGTGCAG”, for which the binding signal is 39600 fluorescence intensity (a.u.).
Turning to “CCGTCGCCGCCAAGCATCGAGCCGCCGGCCACAGCAGCCGCGGAGTCACCTAGTGCAG”, the binding signal is 42100 fluorescence intensity (a.u.).
Take “GGAGCTGAGGAGGGACAGCGAGCCAGCGAGGGAGGTGGGGCGGAGTCACCTAGTGCAG”: the binding signal is 3160 fluorescence intensity (a.u.).
As for “TGGCGCCTCTCACCGCCACGTCGCCGCCGGCGAGGTGAAACGGAGTCACCTAGTGCAG”, the binding signal was 20800 fluorescence intensity (a.u.).
For the sequence “TGAACCCCACATGTCAGCTTTACTACTCCCTTCTTCCCTACGGAGTCACCTAGTGCAG”, the binding signal was 4350 fluorescence intensity (a.u.).
As to “CCGCGTCCGTACTCTCTAGCCTGCGGGTAAGCAACGAACTCGGAGTCACCTAGTGCAG”, the binding signal was 45200 fluorescence intensity (a.u.).
Consider “AGAATTCCGTGATACGCGCATACGCGTCGACAAGAGAAATCGGAGTCACCTAGTGCAG”, for which the binding signal was 3280 fluorescence intensity (a.u.).
“GACGACTGCTGGTACACGGACATGAGGCTGCAGCCGACGACGGAGTCACCTAGTGCAG”: the binding signal was 3480 fluorescence intensity (a.u.).
For “AGGTGGAGGCGCCGGTGTGGGTGGTGGAGCGGGAGGAGGTCGGAGTCACCTAGTGCAG”, the binding signal was 4096 fluorescence intensity (a.u.).
